Experimental data reported in PubChem BioAssay (Tox21).
Inconclusive results are not listed. Calls of active or inactive are those of the source. Unless noted, calls follow the shape of the dose curve; as a rule, active = well fitted curve in the direction sought with a large enough effect in the repeat runs; inconclusive = weak or mixed curves; inactive = no such curve, though single readings can be large; an effect the other way counts as inactive or inconclusive.

Key:
[1] = qHTS assay to identify small molecule antagonists of the estrogen related receptor (ERR) signaling pathway from Tox21 library - cell viability counter screen (AID 1224834); also: nearly all actives have a fitted effect of over 30% in size; also: potency is read from the fitted curve at half-maximal effect
Summary of the method: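 Counter screen run in ERR cells (2,000 cells/well): cells pre-incubated 6 h, then treated with compounds for 17.5 h at 37 C. Fluorescence was read 30 min after CellTiter-Fluor addition.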

[2] = target: Luciferin 4-monooxygenase (Photinus pyralis) (UniProt P08659); test: qHTS assay to identify small molecule inhibitors of firefly luciferase (AID 1224835); also: nearly all actives have a fitted effect of over 25% in size; also: potency is read from the fitted curve at half-maximal effect
Chain of Luciferin 4-monooxygenase (Photinus pyralis) (P08659 whole entry, looked up): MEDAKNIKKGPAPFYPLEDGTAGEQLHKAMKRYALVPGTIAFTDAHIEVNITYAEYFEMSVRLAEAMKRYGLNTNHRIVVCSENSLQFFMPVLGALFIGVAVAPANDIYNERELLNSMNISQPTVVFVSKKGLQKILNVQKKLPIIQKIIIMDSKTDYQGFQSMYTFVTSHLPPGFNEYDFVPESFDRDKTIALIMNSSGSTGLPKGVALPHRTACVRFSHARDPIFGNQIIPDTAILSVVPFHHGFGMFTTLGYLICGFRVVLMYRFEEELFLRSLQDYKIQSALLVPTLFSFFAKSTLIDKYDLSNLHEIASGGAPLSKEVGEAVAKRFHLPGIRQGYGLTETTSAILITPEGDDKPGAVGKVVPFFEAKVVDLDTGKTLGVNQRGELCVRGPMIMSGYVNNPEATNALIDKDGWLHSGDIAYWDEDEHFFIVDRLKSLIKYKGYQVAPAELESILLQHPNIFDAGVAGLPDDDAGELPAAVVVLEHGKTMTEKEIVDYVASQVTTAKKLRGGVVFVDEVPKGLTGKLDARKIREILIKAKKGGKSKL
Summary of the method: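 Inhibition of purified Photinus luciferase is measured by luminescence. Substrate levels (D-luciferin, ATP) sit at their KM values. Each compound is tested in a concentration series.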

[3] = qHTS assay to identify small molecule agonists of the constitutive androstane receptor (CAR) signaling pathway - cell viability counter screen (AID 1224836); also: nearly all actives have a fitted effect of over 45% in size; also: potency is read from the fitted curve at half-maximal effect; as to viability change, negative = cytotoxic: series mostly up to about 92 µM
Summary of the method: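 Fluorescence from CellTiter-Fluor indicates live cells after 23 h exposure. The human hepatoma line expresses hCAR and a CYP2B6-2.2kb reporter. Incubation medium contains 0.75 uM PK11195 (final).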

[4] = target: Nuclear receptor subfamily 1 group I member 3 (Homo sapiens) (UniProt Q14994); test: qHTS assay to identify small molecule antagonists of the constitutive androstane receptor (CAR) signaling pathway (AID 1224838); also: nearly all actives have a fitted effect of over 40% in size; also: potency is read from the fitted curve at half-maximal effect
Chain of Nuclear receptor subfamily 1 group I member 3 (Homo sapiens) (Q14994 whole entry, looked up): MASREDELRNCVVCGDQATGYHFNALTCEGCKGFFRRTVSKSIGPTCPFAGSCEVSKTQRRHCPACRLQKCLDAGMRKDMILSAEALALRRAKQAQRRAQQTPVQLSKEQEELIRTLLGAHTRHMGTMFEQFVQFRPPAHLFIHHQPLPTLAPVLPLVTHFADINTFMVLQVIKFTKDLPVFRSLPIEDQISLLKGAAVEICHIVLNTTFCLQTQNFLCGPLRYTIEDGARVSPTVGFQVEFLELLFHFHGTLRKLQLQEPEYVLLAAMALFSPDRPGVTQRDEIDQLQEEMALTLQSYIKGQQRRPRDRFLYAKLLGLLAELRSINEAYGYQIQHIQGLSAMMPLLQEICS
Summary of the method: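 Inhibition of CITCO-driven (50 nM final) CYP2B6 reporter expression is measured in HepG2 cells stably carrying hCAR. Fifteen compound concentrations are applied for 24 h at 37 C, followed by luciferase luminescence.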

[5] = target: Nuclear receptor subfamily 1 group I member 3 (Homo sapiens) (UniProt Q14994); test: qHTS assay to identify small molecule agonists of the constitutive androstane receptor (CAR) signaling pathway (AID 1224839); also: nearly all actives have a fitted effect of over 15% in size; also: potency is read from the fitted curve at half-maximal effect; as to activation: series mostly up to about 92 µM
Summary of the method: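 Stable hCAR/CYP2B6-2.2kb HepG2 line in DMEM with 10% FBS; compounds (15 concentrations) and 0.75 uM PK11195 final, 24 h at 37 C/5% CO2, then ONE-Glo luminescence after 30 min.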

[6] = qHTS assay to identify small molecule antagonists of the estrogen related receptor signaling pathway with the pleiotropic PPARgamma coactivator (PGC) from Tox21 10K library - cell viability counter screen (AID 1224840; active = well fitted cell-killing curve with a large enough effect in the repeat runs, not every such curve was filed as active; also: nearly all actives have a fitted effect of over 40% in size; also: potency is read from the fitted curve at half-maximal effect)
Summary of the method: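 Readout: fluorescence intensity from CellTiter-Fluor after 30 min at 37 C/5% CO2. Preceded by 17.5 h treatment of PGC/ERR cells with DMSO-dissolved compounds, added 6 h post-seeding.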

[7] = target: Thyrotropin receptor (Homo sapiens) (UniProt P16473); test: qHTS assay to identify small molecule agonists of the thyroid stimulating hormone receptor (TSHR) signaling pathway (AID 1224843; calls by dose curve; also: nearly all actives have a fitted effect of over 45% in size)
Chain of Thyrotropin receptor (Homo sapiens) (P16473 whole entry, looked up): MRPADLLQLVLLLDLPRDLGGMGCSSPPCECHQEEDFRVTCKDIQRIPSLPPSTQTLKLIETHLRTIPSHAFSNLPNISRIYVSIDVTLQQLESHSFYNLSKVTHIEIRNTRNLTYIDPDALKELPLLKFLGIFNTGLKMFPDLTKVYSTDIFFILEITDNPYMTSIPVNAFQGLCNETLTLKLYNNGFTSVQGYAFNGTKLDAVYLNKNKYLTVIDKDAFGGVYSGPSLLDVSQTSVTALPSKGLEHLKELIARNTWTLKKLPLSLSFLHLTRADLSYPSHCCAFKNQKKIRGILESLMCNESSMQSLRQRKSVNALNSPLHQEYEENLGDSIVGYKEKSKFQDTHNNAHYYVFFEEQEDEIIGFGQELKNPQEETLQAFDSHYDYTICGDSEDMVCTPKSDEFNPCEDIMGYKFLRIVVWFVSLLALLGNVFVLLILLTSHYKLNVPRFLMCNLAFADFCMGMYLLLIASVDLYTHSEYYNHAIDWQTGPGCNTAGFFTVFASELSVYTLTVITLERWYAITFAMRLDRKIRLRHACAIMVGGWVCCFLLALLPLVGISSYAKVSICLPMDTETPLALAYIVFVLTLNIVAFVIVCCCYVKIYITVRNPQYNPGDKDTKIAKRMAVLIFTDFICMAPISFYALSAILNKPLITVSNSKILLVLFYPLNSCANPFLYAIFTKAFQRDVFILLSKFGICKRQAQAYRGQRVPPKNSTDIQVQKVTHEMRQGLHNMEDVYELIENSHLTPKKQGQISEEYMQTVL
Summary of the method: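 A cell-based cAMP HTRF format was run in TSHR-transfected HEK293 cells, 800 per well. Treatment: 30 min, room temperature. Detection: 1 h with labelled cAMP and anti-cAMP cryptate. Concentration-response over 15 points, three replicates.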

[8] = qHTS assay to identify small molecule agonists of the estrogen related receptor signaling pathway with the pleiotropic PPARgamma coactivator (PGC) from Tox21 10K library (AID 1224842); also: nearly all actives have a fitted effect of over 15% in size
Summary of the method: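 Luminescence from One-Glo (30 min, room temperature) measured after PGC/ERR cells had 18 h at 37 C with pinned compound (23 nL in DMSO). Cells had been seeded at 2,000 per well and pre-incubated 6 h.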

[9] = qHTS assay to identify small molecule antagonists of the estrogen related receptor signaling pathway with the pleiotropic PPARgamma coactivator (PGC) from Tox21 10K library (AID 1224841; call rule not given here; also: actives are mostly falling curves and most rising ones were filed inactive; nearly all actives have a fitted effect of over 50% in size; also: potency is read from the fitted curve at half-maximal effect)
Summary of the method: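 One-Glo luminescence, measured after half an hour at room temperature, quantified reporter output of PGC/ERR cells. These had been plated at 2,000 per well, incubated 6 h, dosed with compounds in DMSO, then kept 18 h at 37 C.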

[10] = qHTS assay to identify small molecule antagonists of the constitutive androstane receptor (CAR) signaling pathway - cell viability counter screen (AID 1224837); also: series mostly up to about 92 µM; nearly all actives have a fitted effect of over 45% in size
Summary of the method: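 CITCO at 50 nM final was added alongside compounds (15 concentrations) to double-stable hCAR/CYP2B6-2.2kb HepG2 cells. Following 23 hr at 37 C, cell viability was quantified by CellTiter-Fluor fluorescence intensity.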
% is scaled to controls: 0 for no effect and ±100 for the full control effect.

CCCCOCCOC(=O)c1cccnc1
inactive: Potency [1] | Potency [2] | Potency [3] | Potency [4] | Potency [5] | Potency [6] | Potency [7]

COc1cc(NC(C)CCCN)c2ncccc2c1 (centres undefined)
inactive: Potency [1] | Potency [2] | Potency [3] | Potency [4] | Potency [5] | Potency [6] | Potency [8] | Potency [7]

CC(CCc1ccc(O)cc1)NCCc1ccc(O)c(O)c1 (centres undefined)
inactive: Potency [1] | Potency [2] | Potency [3] | Potency [6] | Potency [9] | Potency [8] | Potency [7]

CC1=CC[C@@]23C[C@@H]1C(C)(C)[C@@H]2CC[C@H]3C
inactive: Potency [1] | Potency [2] | Potency [3] | Potency [5] | Potency [6] | Potency [7]

CC(C)C1CCC(C(=O)N[C@H](Cc2ccccc2)C(=O)O)CC1 (some centres undefined)
inactive: Potency [1] | Potency [2] | Potency [3] | Potency [10] | Potency [6] | Potency [7]

C[C@@H]1C[C@H]2[C@@H]3CCC4=CC(=O)C=C[C@]4(C)[C@@]3(F)[C@@H](O)C[C@]2(C)[C@@]1(O)C(=O)COP(=O)(O)O
inactive: Potency [1] | Potency [2] | Potency [3] | Potency [10] | Potency [6] | Potency [7]

CO[C@@H]1[C@@H](OC)[C@H](C)[C@@](O)(CC(=O)O)O[C@H]1[C@H](C)[C@H]1O[C@@]2(CC[C@@](C)([C@H]3CC[C@@](C)([C@@H]4O[C@@H]([C@H]5O[C@](C)(O)[C@H](C)C[C@@H]5C)C[C@@H]4OC4C[C@H](OC)[C@@H](OC)[C@H](C)O4)O3)O2)C[C@H](O)[C@H]1C (some centres undefined)
inactive: Potency [2]
active: Potency [1] 0.944 µM | Potency [3] 5.31 µM | Potency [4] 9.44 µM | Potency [6] 0.75 µM

O=C(O)CCCc1c[nH]c2ccccc12
inactive: Potency [1] | Potency [2] | Potency [3] | Potency [6] | Potency [9] | Potency [8] | Potency [7]

CCCCCCCC(=O)Oc1c(Br)cc(C#N)cc1Br
inactive: Potency [2] | Potency [3] | Potency [10] | Potency [4] | Potency [5] | Potency [6] | Potency [8] | Potency [7]
active: Potency [9] 43.1 µM

CCSC(=O)N(CC)CC
inactive: Potency [2] | Potency [3] | Potency [10] | Potency [4] | Potency [5] | Potency [6] | Potency [7]

O[C@@H](CNC[C@H](O)[C@H]1CCc2cc(F)ccc2O1)[C@@H]1CCc2cc(F)ccc2O1
inactive: Potency [2] | Potency [8] | Potency [7]
active: Potency [1] 29.8 µM | Potency [9] 33.5 µM

CCOC(=O)N1CCC(Nc2ccc(Cl)cc2N)CC1
inactive: Potency [2] | Potency [3] | Potency [10] | Potency [4] | Potency [5] | Potency [6] | Potency [7]

CC1=CC[C@@H]2C[C@H]1C2(C)C
inactive: viability change, negative = cytotoxic [1] 2.93% [at 19 µM] | viability change, negative = cytotoxic [3] 1.82% [at 19 µM] | activity change, negative = cytotoxicity [10] -2.4% [at 19 µM] | viability change, negative = cytotoxic [6] -1.25% [at 19 µM] | activation [7] 21.3% [at 19 µM]

CCC(C)(C)C(=O)O
inactive: Potency [2] | Potency [3] | Potency [10] | Potency [4] | Potency [5] | Potency [6] | Potency [7]

O=[N+]([O-])c1ccc2ncccc2c1
inactive: Potency [1] | Potency [3] | Potency [10] | Potency [4] | Potency [5] | Potency [6] | Potency [8] | Potency [7]

ClC1=C(Cl)C1(Cl)Cl
inactive: Potency [2] | Potency [3] | Potency [10] | Potency [4] | Potency [5] | Potency [6] | Potency [9] | Potency [8] | Potency [7]

CC[C@H]1OC(=O)[C@H](C)[C@@H](O[C@H]2C[C@@](C)(OC)[C@@H](O)[C@H](C)O2)[C@H](C)[C@@H](O[C@@H]2O[C@H](C)C[C@H](N(C)C)[C@H]2O)[C@](C)(O)C[C@@H](C)CN(C)[C@H](C)[C@@H](O)[C@]1(C)O
inactive: Potency [2] | Potency [3] | Potency [10] | Potency [4] | Potency [5] | Potency [6]

O=C1c2ccccc2C(=O)c2c(O)ccc(O)c21
active: Potency [5] 48.6 µM | Potency [9] 0.545 µM
inactive: Potency [2] | Potency [3] | Potency [10] | Potency [4] | Potency [6] | Potency [8]

Cc1ccc(N(CC2=NCCN2)c2cccc(O)c2)cc1
inactive: Potency [2] | Potency [3] | Potency [10] | Potency [4] | Potency [5] | Potency [6] | Potency [7]

Cc1cccc2sc(N)nc12
inactive: Potency [1] | Potency [3] | Potency [10] | Potency [4] | Potency [6]

CCN(CC)C(=O)/C(C#N)=C/c1cc(O)c(O)c([N+](=O)[O-])c1
inactive: Potency [2] | Potency [4] | Potency [5] | Potency [7]
active: Potency [1] 26.6 µM

O=C(Nc1ccc(C(=O)O)c(O)c1)c1ccccc1
active: Potency [2] 27.5 µM
inactive: Potency [1] | Potency [10] | Potency [4] | Potency [6] | Potency [7]

BrC(Br)C(Br)Br
inactive: Potency [1] | Potency [3] | Potency [10] | Potency [4] | Potency [5] | Potency [6] | Potency [7]

C=CC(=O)O
inactive: Potency [1] | Potency [3] | Potency [10] | Potency [4] | Potency [6] | Potency [7]

Nc1ccc(N=Nc2ccc(N)cc2)cc1
inactive: Potency [4] | Potency [5] | Potency [7]
active: Potency [1] 27.3 µM | Potency [2] 4.48 µM

CCC1CCC(CCC(=O)O)C1 (centres undefined)
inactive: Potency [2] | Potency [3] | Potency [10] | Potency [4] | Potency [5] | Potency [6] | Potency [9] | Potency [8] | Potency [7]

COC(=O)C1=C(C)NC(C)=C(C(=O)OC(C)(C)CN(C)CCC(c2ccccc2)c2ccccc2)C1c1cccc([N+](=O)[O-])c1 (centres undefined)
active: Potency [1] 23.7 µM | Potency [9] 16.8 µM
inactive: Potency [2] | Potency [4] | Potency [8] | Potency [7]
